CYP2C19 inhib = inhibitors of human CYP2C19 | 96,000 compounds, 21% hits | inhibition, % at 5 µM | P33261 | CYP2C19 Supersomes, luciferin-H EGE luminescence, 30 min;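 active = CYP2C19 inhibition above a set limit at 5 µM in the primary screen, cut at about 50% in these data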
D1 mod = allosterically modulates the human D1 dopamine receptor; 58,000 compounds, 5.9% hits; B-score at 10 µM; P21728; HEK293 D1, CRE-luciferase, dopamine EC30 potentiation; actives deviate in either direction; AID 641;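 active = luminescence count or its row- and column-corrected plate score outside the 99.7% band of the plate's sample wells, on either side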
CYP2C19 act = cytochrome P450 2C19 (human) activation; AID 1025; recombinant CYP2C19, luciferin-H EGE luminescence; hits give high values; 0 = fully inhibited enzyme, 1 = untreated enzyme; activation factor at 5 µM; P33261; 96,000 tested, under 10 active;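 active = activation factor of at least 2 at 5 µM in the primary screen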
hDAT+cocaine = human DAT dopamine uptake with cocaine, either direction; Q01959; LLC-PK1 hDAT cells, [14C]-dopamine uptake with cocaine IC80; actives deviate in either direction; B-score at 10 µM; 110,000 compounds, 1.3% hits; AID 449768;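 active = Z score or B-score, a plate-position-corrected score, falls beyond the plate's 99.7% confidence bounds, in either direction; inactive = both scores lie inside the 99.7% bounds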
CYP2C9 act = activators of human CYP2C9. recombinant CYP2C9, luciferin-H conversion, luminescence; hits give high values; factor 1 = untreated enzyme, 0 = blocked. activation factor at 5 µM. 96,000 compounds, 1.4% hits. AID 1024;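 active = activation factor of 2 or more for CYP2C9 at a 5 µM dose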
Target sequence (P11712 whole entry, looked up): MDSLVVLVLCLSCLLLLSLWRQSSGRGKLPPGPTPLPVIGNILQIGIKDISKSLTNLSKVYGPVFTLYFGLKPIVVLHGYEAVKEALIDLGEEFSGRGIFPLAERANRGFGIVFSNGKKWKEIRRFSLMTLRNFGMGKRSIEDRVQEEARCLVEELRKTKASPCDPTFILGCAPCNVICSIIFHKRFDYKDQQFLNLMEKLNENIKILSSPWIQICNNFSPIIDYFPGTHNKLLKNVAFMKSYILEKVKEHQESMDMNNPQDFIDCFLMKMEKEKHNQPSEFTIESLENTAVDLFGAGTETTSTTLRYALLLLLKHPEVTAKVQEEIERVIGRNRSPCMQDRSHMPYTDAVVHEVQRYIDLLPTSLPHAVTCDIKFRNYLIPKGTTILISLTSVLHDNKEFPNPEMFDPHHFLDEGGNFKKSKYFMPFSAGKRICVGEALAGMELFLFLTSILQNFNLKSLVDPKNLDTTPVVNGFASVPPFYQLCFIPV
CYP2C9 inh = inhibitors of human CYP2C9 | CYP2C9 Supersomes, luciferin-H conversion, luminescence | 96,000 compounds, 20% hits | AID 777 | inhibition, % at 5 µM | P11712;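 active = blocking of liver enzyme CYP2C9 beyond about 50% at 5 µM, limit read from the data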
Each line names hits and unclear results; the compound was inactive in the other large screens. This is a sample that favours compounds with a hit; in the whole collection about 28% have one here.

COc1ccc(C(=O)/C=C/Nc2ccc([N+](=O)[O-])cc2C)cc1OC	CYP2C19 inhib 59.7 (no result: D1 mod)
CCCCCN=C(N)N/N=C/c1c[nH]c2ccc(OC)cc12	hDAT+cocaine 3.7 (no result: CYP2C19 inhib, D1 mod, CYP2C19 act, CYP2C9 act, CYP2C9 inh)
CSc1ccccc1NC(=O)c1ccncc1	CYP2C19 inhib 66
CC(=O)c1sc(-c2c(C)nc3sccn23)nc1C1CCCC1	none (no result: hDAT+cocaine)
Cc1nc2nc(-c3ccco3)[nH]n2c(=O)c1C	none (no result: D1 mod)
O=c1nc(/C=C/c2cc([N+](=O)[O-])ccc2Cl)cc(C(F)(F)F)[nH]1	CYP2C9 inh 81 (no result: D1 mod)
O=C(NCc1ccccn1)[C@H]1C[C@@H]1[C@H](NP(=O)(c1ccccc1)c1ccccc1)c1ccccc1	none (no result: CYP2C19 inhib, D1 mod, CYP2C19 act, CYP2C9 act, CYP2C9 inh)
CC(C)CNC(=S)NC1CC2CCC(C1)N2Cc1ccccc1 (stereo unspecified)	none (no result: CYP2C19 inhib, D1 mod, CYP2C19 act, CYP2C9 act, CYP2C9 inh)
Cc1cc(C)n2nc(C(=O)OCCOc3ccc(F)cc3)nc2n1	none (no result: D1 mod)
COc1ccc(-n2c(-c3ccccc3)cc3c2CCCC3=O)cc1	CYP2C19 inhib 76 (no result: D1 mod)
COc1ccc(N=Cc2nc(-c3ccco3)oc2O)cc1	none (no result: CYP2C19 inhib, D1 mod, CYP2C19 act, CYP2C9 act, CYP2C9 inh)
COc1ccc(/C=C/C(=O)Oc2cccc(/C=N/NC(=O)COc3c(C)cccc3C)c2)cc1	none (no result: D1 mod)
Cc1ccc2c(c1)NC(=O)C(CC(=O)NCc1ccc(F)cc1)O2 (stereo unspecified)	none
O=C(NNS(=O)(=O)c1ccccc1)c1ccncc1	none (no result: D1 mod)
CCOC(=O)c1sc(=S)sc1SCc1cccc(C(F)(F)F)c1	CYP2C19 inhib 53, CYP2C9 inh 97 (no result: D1 mod)
O=C(c1cc(-c2cccc(O)c2)on1)N1CCCCC1	CYP2C19 inhib 51, D1 mod -4.8
Cc1ccnc(Nc2nc(-c3c(C)nc4sccn34)cs2)c1	none
COCCN1Cc2cccc(C(=O)NCc3cccnc3)c2C1=O	CYP2C19 inhib 78
COC(C[C@H](O)CC(=O)[C@H](C)OCc1ccccc1)OC	none (no result: CYP2C19 inhib, D1 mod, CYP2C19 act, CYP2C9 act, CYP2C9 inh)
CCn1c(=O)cc(OCC(=O)N(C)C2CCCCC2)c2ccccc21	hDAT+cocaine 2.4 (no result: D1 mod)
Cc1ccc(NC(=O)CN2CCC(C(=O)c3ccc4c(c3)OCCO4)CC2)cc1	CYP2C19 inhib 85 (no result: D1 mod)
Cc1ccc(NC(=O)CSc2nnc(-c3ccccc3C)o2)cc1C	none
CC[C@H]1OC(=O)C[C@@H](O)[C@H](C)[C@@H](O[C@@H]2O[C@H](C)C[C@H](N(C)C)[C@H]2O)[C@@H](CC=O)C[C@@H](C)C(=O)C=C[C@]2(C)O[C@H]2[C@@H]1C	none (no result: CYP2C19 inhib, CYP2C19 act, hDAT+cocaine, CYP2C9 act, CYP2C9 inh)
CCOc1ccc(NCC(=O)Nc2ccc(Cl)cc2C)cc1	none (no result: CYP2C19 inhib, D1 mod, CYP2C19 act, CYP2C9 act, CYP2C9 inh)
O=C(Sc1nnc(-c2ccccc2)o1)N1c2ccccc2Sc2ccccc21	none (no result: CYP2C19 inhib, D1 mod, CYP2C19 act, CYP2C9 act, CYP2C9 inh)
CN1C[C@H](C(=O)NC2(C)OC3(O)[C@@H]4CCCN4C(=O)[C@H](Cc4ccccc4)N3C2=O)CC2c3cccc4[nH]cc(c34)C[C@H]21 (stereo partly specified)	hDAT+cocaine 4 (no result: CYP2C19 inhib, D1 mod, CYP2C19 act, CYP2C9 act, CYP2C9 inh)
O=C(c1n[nH]c(=O)c2ccccc12)N1CCN(C2c3ccccc3-c3ccccc32)CC1	CYP2C19 inhib 68, CYP2C9 inh 64
COc1ccc(NC(=O)CSc2nnc(N)s2)cc1	none
Cc1cccc(OCCCCc2c(C)n[nH]c2C)c1	CYP2C19 inhib 89, CYP2C9 inh 76
O=C(Nc1ccc2c(c1)OCO2)C(c1ccc(Cl)cc1)N1CCC2(CC1)OCCO2 (stereo unspecified)	CYP2C19 inhib 52
CC1(C)CC(=O)C2=C(C1)N(Cc1cccnc1)C(=O)C2(NC(=O)c1ccc(F)cc1)C(F)(F)F (stereo unspecified)	none (no result: D1 mod)
CC(C)c1nnc(NC(=O)CCC(=O)NCc2ccc3c(c2)OCO3)s1	none
COc1ccccc1-c1cc(C(=O)NCc2ccc(Cl)cc2)no1	CYP2C9 act 3.2
Cc1ccc(C(=O)CSc2nnc(-c3c[nH]c4ccccc34)o2)cc1	CYP2C9 inh 53.1 (no result: D1 mod)
O=C(CCCCCCN1C(=O)c2ccccc2C1=O)Nc1nccs1	none (no result: CYP2C19 inhib, D1 mod, CYP2C19 act, CYP2C9 act, CYP2C9 inh)
O=S(=O)(c1ccccc1)N(Cc1nc(-c2ccccc2)no1)C1CCCCC1	CYP2C19 inhib 50.5, CYP2C9 inh 92.6
O=c1c2ccccc2nc(-c2ccccc2)n1CCN1CCOCC1	none (no result: D1 mod)
CC(c1ccccc1)n1c(-c2ccncc2)n[nH]c1=S (stereo unspecified)	CYP2C19 inhib 78, CYP2C9 inh 65
CN1c2ccccc2C(O)=C(C(=S)Nc2ccccc2)S1(=O)=O	CYP2C9 inh 82 (no result: D1 mod)
O=C(Nc1cc2c(cc1Br)OCCO2)c1ccco1	none (no result: CYP2C19 inhib, D1 mod, CYP2C19 act, CYP2C9 act, CYP2C9 inh)
O=S(=O)(Cc1cc(Sc2ccc(Cl)cc2)nc(-c2ccccc2)n1)c1ccccc1	CYP2C19 inhib 65, CYP2C9 inh 81 (no result: D1 mod)
Cc1occc1-c1nnc(SCC(=O)Nc2nccs2)n1CCc1ccccc1	none
N/C(=N\OS(=O)(=O)c1ccccc1)c1ccncc1	none (no result: D1 mod)
N#Cc1c(Sc2ncc(C(F)(F)F)cc2Cl)nsc1C/C=N\OCc1ccccc1Br	none (no result: D1 mod)
O=C(CCn1nnc2ccccc21)Nc1nnc(-c2ccccc2F)s1	CYP2C9 inh 56 (no result: D1 mod)
Cc1cc(C)nc(SCC(=O)Oc2ccc3oc(=O)cc(C)c3c2)n1	CYP2C9 act 2.5
CCOc1ccc(C2=Nn3c(nnc3-c3cccnc3)SC2)cc1	none (no result: D1 mod)
CC1Cc2cc(-c3csc(NC(=O)Cc4ccccc4)n3)ccc2N1S(C)(=O)=O (stereo unspecified)	CYP2C9 inh 58 (no result: D1 mod)
CC(=O)c1cccc(NS(=O)(=O)N(C)C)c1	none
CSc1ccccc1NC(=O)c1cc(C)on1	CYP2C9 act 2.4 (no result: D1 mod)
CC(=N/O)/C(=N\O)c1ccc(C)o1	none
Nc1c(C(O)(C(F)(F)F)C(F)(F)F)cc(C(O)(C(F)(F)F)C(F)(F)F)c2ccccc12	none (no result: CYP2C19 inhib, D1 mod, CYP2C19 act, CYP2C9 act, CYP2C9 inh)
COc1ccc2c(c1)c1nnc(SCC(=O)N3CCCCC3C)nc1n2C (stereo unspecified)	none
CN(C)CCC(O)(c1ccccc1)c1ccccc1	none (no result: D1 mod)
CCOC(=O)Cn1cc(/C=N/NC(=O)c2ccc(C#N)cc2F)c2ccccc21	CYP2C9 inh 74.9 (no result: D1 mod)
CCOC(=O)c1[nH]c2ccc(OC)cc2c1NC(=O)C(C)N1CCSCC1 (stereo unspecified)	CYP2C19 inhib 81, CYP2C9 inh 84
CC(=NCc1ccco1)c1c(C)[nH]n(-c2nc3ccccc3s2)c1=O	none
CCOc1cc(S(=O)(=O)Nc2cc(C)cc(C)c2)ccc1Cl	CYP2C19 inhib 98.3, CYP2C9 act 2 (no result: D1 mod)
Cc1cc(C)cc(N(CC(=O)NCc2ccco2)C(=O)CCC(=O)Nc2ccccn2)c1	CYP2C19 inhib 61.0
CCOC(=O)c1c(C)n(C)c2ccc(OC)c(NC(=O)CN3CCN(C4CCCCC4)CC3)c12	none (no result: D1 mod)
Cc1ccc(S(=O)(=O)N2CCN(CC(=O)NC(=O)NCc3ccccc3)CC2)cc1C	none (no result: D1 mod)
N#CCc1ccc(C(=O)c2ccccc2)s1	CYP2C19 inhib 70 (no result: D1 mod)
Cc1[nH]c2ccccc2c1C(=O)CN1CCN(C2CCCCC2)CC1	none
CCOC(=O)C1C(=O)NC(N2CCc3ccccc32)=NC1c1ccccc1 (stereo unspecified)	none
Cc1ccc(C(=O)COC(=O)CCC(=O)NC2CCCCC2)cc1C	none (no result: D1 mod)

From PubChem BioAssay
